TDP1 cell noCPT = qHTS for Inhibitors of human tyrosyl-DNA phosphodiesterase 1 (TDP1): qHTS in cells in absence of CPT | Potency, µM (highest dose often 46.2 µM), without a hit: at the highest dose activity change, negative = growth inhibition, actives largely listed as inhibitors | AID 686978, 2013 | actives 15% (n = 420,000) | DT40 Tdp1-/- hTDP1 cells, no CPT, ATP luminescence, 48 h; further: potency means the concentration at half of the fitted maximal effect; on the % scale 0 is the no-effect control and ±100 the full control effect; nearly all actives have a fitted effect of over 55% in size
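Seeded 400 DT40-hTDP1 cells/well (vehicle DMSO, no 20 nM CPT); pinned compounds; ≥48 hr at 37 °C; CellTiter-Glo luminescence as viability measure.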
IL1B secr inh = inflammasome signaling inhibition, IL-1 beta readout; activity change, % at 57.5 µM; AID 743279; THP-1 LPS/ATP IL-1B secretion, AlphaLISA, 16 h; hits give low values; actives 4.7% (n = 360,000); in the data active means activity change below about -50%; inconclusive means mostly about -30% to -49%; further: on the % scale 0 is the no-effect control and ±100 the full control effect
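THP-1 cells pretreated 1 hr with compounds (up to 57.5 uM final), then stimulated with LPS (250 ng/mL final) plus ATP (1.25 mM final); secreted IL-1B measured by AlphaLISA after 16 hr, decreased signal indicating inhibition.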
DT40 TDP1 CPT = growth inhibition of DT40 Tdp1-/-;hTDP1 cells with camptothecin (screen for TDP1 inhibitors). chicken DT40 Tdp1-/-;hTDP1 cells + 20 nM CPT, ATP luminescence, 48 h. Potency, µM (titrated, usually from 46.2 µM), for the others: at the top dose activity change, negative = growth inhibition, actives largely listed as inhibitors. actives 12% (n = 420,000). AID 686979; further: potency means the concentration at half of the fitted maximal effect; on the % scale 0 is the no-effect control and ±100 the full control effect; nearly all actives have a fitted effect of over 55% in size
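Chicken DT40 Tdp1-/- cells stably complemented with human TDP1 were seeded at 400 cells/well in medium containing 20 nM camptothecin, exposed to pin-transferred compounds, and grown at 37 °C for at least 48 hr. Viability was read as ATP luminescence.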
HepG2 tox = counter-screen for TGF-b inhibitors: cytotoxicity in HepG2 cells; HepG2 CAGA-GFP viability, ATP luminescence, 18 h; Potency, µM (series often up to 46.1 µM), inactives show at the top dose activity change, negative = cytotoxicity, usual class: cytotoxic; actives 0.76% (n = 410,000); further: potency means the concentration at half of the fitted maximal effect
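CellTiter-Glo luminescence gave cytotoxicity after 18 hours at 37 degrees C. The cells were HepG2 CAGA-GFP in 1% FBS DMEM, stimulated with 500 pg/mL TGF-beta after compound addition. %Activity was normalised to no-cell wells (complete cell-killing) and DMSO (no toxicity), and curves were fitted and classified.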
TDP1 block = TDP1 (human) enzyme inhibition. Q9NUW8. actives 0.28% (n = 350,000). recombinant TDP1, AlphaScreen DNA substrate cleavage. Potency, µM (series often up to 130 µM), without a hit: top-dose activity change, negative = inhibition, hits mostly inhibitors; further: potency means the concentration at half of the fitted maximal effect; on the % scale 0 is the no-effect control and ±100 the full control effect; nearly all actives have a fitted effect of over 40% in size
Target sequence (Q9NUW8 whole entry, looked up): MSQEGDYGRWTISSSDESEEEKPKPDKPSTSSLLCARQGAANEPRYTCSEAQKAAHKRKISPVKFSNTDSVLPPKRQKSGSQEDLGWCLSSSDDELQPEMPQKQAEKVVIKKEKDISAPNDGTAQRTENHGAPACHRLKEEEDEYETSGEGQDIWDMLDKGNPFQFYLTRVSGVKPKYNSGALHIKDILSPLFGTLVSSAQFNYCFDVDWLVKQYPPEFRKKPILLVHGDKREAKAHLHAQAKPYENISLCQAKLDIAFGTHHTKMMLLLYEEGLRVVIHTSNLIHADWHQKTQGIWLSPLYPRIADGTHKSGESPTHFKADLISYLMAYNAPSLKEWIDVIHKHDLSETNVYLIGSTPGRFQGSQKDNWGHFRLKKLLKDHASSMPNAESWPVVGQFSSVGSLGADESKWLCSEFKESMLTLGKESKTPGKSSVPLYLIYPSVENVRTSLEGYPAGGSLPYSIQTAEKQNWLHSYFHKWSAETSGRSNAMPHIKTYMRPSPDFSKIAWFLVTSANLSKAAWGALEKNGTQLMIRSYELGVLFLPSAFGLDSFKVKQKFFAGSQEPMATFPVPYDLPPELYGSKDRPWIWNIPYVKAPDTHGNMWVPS
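Recombinant human Tdp1 (E. coli-expressed, 1 nM final) preincubated with compounds 15 min at room temperature, then 5'-biotin/3'-phosphotyrosine-FITC DNA substrate (15 nM final) added for 5 min. AlphaScreen beads (10 ug/ml final) added 10 min; cleavage lowers signal.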
TGFb inhibitor = blocks TGF-b signaling | HepG2 CAGA-GFP TGF-b/SMAD3 reporter, GFP fluorescence, 18 h; TGF-beta stimulated, 500 pg/mL final | Potency, µM (titrated, usually from 46.1 µM), without a hit: at the top dose activity, negative = inhibition, usual class: inhibitors | actives 1.2% (n = 410,000) | AID 588855; further: potency means the concentration at half of the fitted maximal effect; on the % scale 0 is the no-effect control and ±100 the full control effect; nearly all actives have a fitted effect of over 65% in size
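Read-out: total well GFP (ex488/em500-530) summed from mean per-cell fluorescence. Cells: HEPG2 CAGA-GFP, 1% FBS DMEM, 18 h at 37 degrees C with 500 pg/mL final TGF-beta. Unstimulated wells served as the full-inhibition control; stimulated DMSO wells = 0%.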
An asterisk follows results filed as active; u = inconclusive; x = no result given; [ ] = another dose, or the depositor's remark. Compounds with a hit are over-represented: about 19% of the library has one in this group of screens. Unless noted, the call rests on the fitted dose curve; in most records, active means well fitted curve in the direction sought with a large enough effect; inconclusive means small, poorly fitted or top-dose-only effect, or another doubt; inactive means no such curve, though single readings can be large; an effect the other way counts as inactive or inconclusive.

SMILES | TDP1 cell noCPT | IL1B secr inh | DT40 TDP1 CPT | HepG2 tox | TDP1 block | TGFb inhibitor
COc1ccc(NC(=O)COC(=O)c2cc3c(s2)CCC3)cc1 | u | 14 | 16µM* | -3% | 14µM* | 2%
COc1ccc(C(=O)NCC2OCCc3ccccc32)cc1OC (configuration not stated) | 0% | u | -5% | -34% | 2% | 6%
Cc1cc[n+](CCC2CCCCC2)c2ccccc12 | 0.89µM* | x | 1.3µM* | -31% | x | u
CC(=O)Nc1ccc(S(=O)(=O)N2CCN(S(=O)(=O)c3ccc(F)c(F)c3F)CC2)cc1 | 0% | -6 | -9% | 10% | x | 5%
O=C1c2ccccc2C(Nc2cccnc2)N1Cc1ccccc1Cl (configuration not stated) | 21µM* | 32 | u | -7% | 4% | u
COc1cc(Cl)c(NC(=O)CN2C(=O)c3cccnc3Sc3ccccc32)c(OC)c1 | u | x | 1% | 1% | 5% | x
N#Cc1cccc(NC(=O)N2CCC(c3nc4c(nnn4Cc4cccc(Cl)c4)c(=O)[nH]3)CC2)c1 | -3% | -63* | 0% | -20% | 8% | 5%
CCOC(=O)c1sc(/S(C)=N\S(=O)(=O)c2cccc(Cl)c2)c2c1CCC=C2 (configuration not stated) | 16µM* | 0 | u | -37% | x | u
CC[C@H](C)[C@H](NC(=O)[C@H](CC(=O)O)NC(=O)[C@H](CC(N)=O)NC(=O)[C@@H](NC(=O)[C@H](CCCNC(=N)N)NC(=O)[C@@H](NC(=O)[C@@H](NC(=O)[C@@H](NC(=O)[C@@H](NC(=O)[C@H](CCCCN)NC(=O)[C@@H](NC(=O)[C@H](CC(C)C)NC(=O)[C@@H](NC(=O)[C@H](CCCCN)NC(=O)[C@@H](NC(=O)[C@H](CC(=O)O)NC(=O)[C@H](CC(=O)O)NC(=O)[C@H](CCC(N)=O)NC(=O)[C@@H](NC(=O)[C@H](CCCCN)NC(=O)[C@H](CCC(N)=O)NC(=O)[C@@H](NC(=O)[C@@H]1CCCN1C(=O)[C@@H](N)C(C)C)[C@@H](C)CC)C(C)C)[C@@H](C)O)[C@@H](C)O)[C@@H](C)CC)[C@@H](C)O)[C@@H](C)CC)C(C)C)[C@@H](C)O)[C@@H](C)CC)C(=O)N[C@@H](CO)C(=O)N[C@@H](Cc1cnc[nH]1)C(=O)N[C@H](C(=O)N[C@@H](CCC(N)=O)C(=O)N[C@@H](CO)C(=O)N[C@H](C(=O)N[C@@H](CO)C(=O)N[C@@H](CO)C(=O)N[C@@H](CCCCN)C(=O)N[C@@H](CCC(N)=O)C(=O)N[C@@H](CCCCN)C(=O)O)C(C)C)[C@@H](C)O | x | x | x | x | 11% | x
CCCCN(C(=O)c1ccc2c(c1)OCO2)C1CCS(=O)(=O)C1 (configuration not stated) | -12% | 15 | 0% | 16% | x | 26%
OC(COc1ccccc1F)CN1CCC(Cc2ccccc2)CC1 (configuration not stated) | u | -26 | u | -37% | 6% | -16%
O=Cc1ccc(CO)o1 | x | x | x | x | 13% | x
NNc1ncnc2sc3c(c12)CCC3 | 18µM* | 76 | 8.2µM* | -49% | 10% | u
CCCOC(=O)c1ccc(Oc2cn[nH]c2-c2ccc(OC)cc2O)cc1 | 21µM* | -11 | 15µM* | -81% | 8% | u
CSc1ccc(Cn2c(C)c(C(=O)NCc3ccc4c(c3)OCCO4)sc2=O)cc1 | u | -30 | u | 0% | x | -4%
COc1ccc(CCn2c(N)c(C(=O)NCc3ccco3)c3nc4ccccc4nc32)cc1 | 13µM* | -86* | 12µM* | -42% | -5% | u
Cc1ccc2c(c1)-c1c(cnn1CC(=O)N1CCN(c3cc(C)ccc3C)CC1)CO2 | 18µM* | x | u | 0% | 0% | -16%
CCCCOC(=O)c1ccc(NS(=O)(=O)c2c(C)nc3scc(C)n3c2=O)cc1 | 23µM* | x | 13µM* | -29% | 2% | 11µM*
COc1cc(C(=O)NCCCOC(C)C)ccc1OC1CCN(C(C)=O)CC1 | 3% | 0 | -7% | -41% | x | -7%
Cc1ccc(C(=O)Nc2nc3n(n2)C(c2ccccc2)C=C(c2ccccc2)N3)cc1 (configuration not stated) | u | x | u | -6% | -3% | 0%
CN(C)C(=O)c1cnc(Sc2ncc(C(F)(F)F)cc2Cl)n1C | 8.2µM* | 35 | 8.2µM* | 3% | 5% | -14%
CN(c1ccccc1)S(=O)(=O)c1ccc(NC(=O)c2cccs2)cc1 | u | -60* | u | -4% | -3% | u
COc1ccc(C(=O)CN2C(=O)NC3(CCc4ccccc43)C2=O)cc1 (configuration not stated) | 6% | 5 | -4% | 4% | 1% | 14%
COc1ccc(C(=O)NCc2nnc(SCC(=O)Nc3ccc(C)cc3)n2-c2ccccc2)cc1 | -24% | x | u | 2% | 2% | -10%
O=C1NC2(CCCCCC2)C(=O)N1Cc1c(F)cccc1Cl | -1% | 10 | -1% | 1% | x | -2%
SMILES | TDP1 cell noCPT | IL1B secr inh | DT40 TDP1 CPT | HepG2 tox | TDP1 block | TGFb inhibitor
COc1cc2c(cc1OC)C(C)N(C(=O)CCNC(=O)c1ccccc1)CC2 (configuration not stated) | 28% | -11 | -1% | 5% | 1% | 1%
CCN(c1ccccc1)S(=O)(=O)c1ccc2c(c1)CCCN2C(C)=O | u | 22 | -27% | 1% | 8% | 6%
CCC(=O)N1CCc2cc(S(=O)(=O)CCC(=O)Nc3ccc(C)cn3)ccc21 | 14% | -1 | -17% | -1% | 3% | -3%
COc1ccc(OC)c(NC(=O)c2cc3cc(C)ccc3n2C)c1 | u | x | u | -23% | -1% | 8%
CCN(CC(=O)Nc1ccccc1OC)CC(=O)Nc1ccccc1-c1ccccc1 | 9.2µM* | 27 | 7.3µM* | 3% | -3% | u
Cc1nn(-c2ccccc2)c2c1N(CC(=O)N1CCN(c3ccc(Cl)cc3)CC1)C(=O)CS2 | u | x | u | -3% | -1% | u
CCNCC(=O)N1c2ccccc2CCc2ccc(NC(C)=O)cc21 | -8% | 2 | -12% | -10% | 6% | -6%
CCc1c(C(=O)Nc2ccccc2C(N)=O)csc1C | -11% | 4 | -20% | 0% | 0% | -28%
COc1ccccc1C(=O)NCCSc1c(C)[nH]c2ccccc12 | 23µM* | x | 16µM* | -29% | 3% | u
Cc1cc(C)c2c(n1)sc1c(N3CCN(CCO)CC3)ncnc12 | u | -77* | -29% | -6% | 4% | 3%
COc1cc2c(NC3CCN(C)CC3)nc(N3CCCN(C)CC3)nc2cc1OCCCCCN | -17% | x | u | -23% | x | u
CC1=C(c2ccc(C)c(C)c2)S(=O)(=O)N=C1N1CCC(C(=O)NCCc2ccco2)CC1 | u | x | u | 5% | 7% | 6%
CC1Cc2ccccc2N1C(=O)CSc1nc2ccccc2s1 (configuration not stated) | u | -16 | u | -17% | -3% | u
COC(=O)C(=NNc1c(C)n(C)n(-c2ccccc2)c1=O)C(=O)OC | -17% | -7 | 0% | -15% | 5% | 4%
O=c1c2ccccc2nnn1Cc1ccc2ccccc2c1 | 36% | -13 | 14% | -29% | -2% | 16%
COc1ccc(C(=O)Nc2ccncc2)cc1[N+](=O)[O-] | -20% | -79* | -29% | 9% | x | 8%
CCOC(=O)c1ccc(CN(Cc2ccccc2C)S(=O)(=O)c2ccc(F)c(C)c2)cc1 | u | x | u | -13% | -5% | -24%
COc1ccccc1NC(=O)CCNS(=O)(=O)c1ccc2c(c1)CCN2C(=O)C1CC1 | u | x | u | 13% | 2% | -1%
CC(=O)Nc1ccc(-c2ccnc3c2CC(C(=O)Nc2cccc(C(F)(F)F)c2)O3)cc1 (configuration not stated) | -73% | -2 | 23µM* | 1% | x | u
CCOc1ccc(NC(=O)CN(C)C(=O)CSCc2cccc(C)c2)cc1OCC | -5% | -1 | -23% | -2% | -15% | -8%

Assay outcomes (PubChem BioAssay)
